Compounds without any hit were thinned out: in the full panel of roughly 83,000, 20% have a hit.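 Cells were grown in 96-well plates and exposed to the test compound at a single concentration for 48 hours; results are reported as percent growth, with values below 10 considered active.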 Activity calls are given as the source filed them.
Tests used:
Experiment in all cases: NCI-60 one-dose screen, 48 h (100 = growth as untreated, 0 = no growth, -100 = all killed)
RPMI-8226 leukemia = details: 10 µM unless noted
OVCAR-8 ovarian = details: 10 µM unless noted
OVCAR-5 ovarian = details: 10 µM unless noted
OVCAR-4 ovarian = details: 10 µM unless noted
IGROV1 ovarian = details: 10 µM unless noted
OVCAR-3 ovarian = details: 10 µM unless noted
HS 578T breast = details: 10 µM unless noted
NCI/ADR-RES ovarian = details: 10 µM unless noted
T-47D breast = details: 10 µM unless noted
BT-549 breast = details: 10 µM unless noted
MDA-MB-435 melanoma = details: 10 µM unless noted
SW-620 colon = details: 10 µM unless noted
HCT-116 colon = details: 10 µM unless noted
HCC-2998 colon = details: 10 µM unless noted
KM12 colon = details: 10 µM unless noted
MCF7 breast = details: 10 µM
SK-OV-3 ovarian = details: 10 µM unless noted

Measured: growth

COC(=O)/C(CCC=C(C)C)=C1\[C@@H](OC(C)=O)C[C@@]2(C)[C@H]1C[C@@H](O)[C@H]1[C@@]3(C)CC[C@H](NCCCNCCCCNCCCN)[C@@H](C)[C@@H]3CC[C@@]12C
active: MDA-MB-435 melanoma 8.03%
inactive: RPMI-8226 leukemia 20.2% | OVCAR-8 ovarian 54.6% | OVCAR-5 ovarian 88.1% | OVCAR-4 ovarian 85.1% | IGROV1 ovarian 41.9% | OVCAR-3 ovarian 83% | HS 578T breast 82.7% | NCI/ADR-RES ovarian 65.9% | T-47D breast 57% | BT-549 breast 80.4% | SW-620 colon 55.8% | HCT-116 colon 47.1% | HCC-2998 colon 52.1% | KM12 colon 21.7%

O=c1c2cc(F)ccc2sc2c(Nc3ccncc3)nc3ccccc3c12
active: RPMI-8226 leukemia -31.4% | OVCAR-8 ovarian -18% | OVCAR-5 ovarian -2.06% | OVCAR-4 ovarian -67.5% | NCI/ADR-RES ovarian -9.24% | T-47D breast -3.72% | MDA-MB-435 melanoma -62.1% | SW-620 colon -74.6% | HCT-116 colon -48.9% | KM12 colon 1.24%
inactive: IGROV1 ovarian 70.7% | OVCAR-3 ovarian 36.5% | HS 578T breast 75.3% | BT-549 breast 81.5% | HCC-2998 colon 75.9%

O=c1c(-c2nc3ccccc3[nH]2)cc2ccccc2n1Cc1cn(Cc2ccc(N3CCOCC3)cc2)nn1
inactive: RPMI-8226 leukemia 80.4% | OVCAR-8 ovarian 37.4% | OVCAR-5 ovarian 77.3% | IGROV1 ovarian 40% | OVCAR-3 ovarian 83.5% | HS 578T breast 74.7% | NCI/ADR-RES ovarian 68.8% | T-47D breast 71.4% | BT-549 breast 45.9% | MDA-MB-435 melanoma 76.6% | SW-620 colon 70.7% | MCF7 breast 56.8% | HCC-2998 colon 93.2% | KM12 colon 87.3%
active: OVCAR-4 ovarian 6.82%

Cc1ccc(C2CC(c3ccc(Nc4nc(NCCO)nc(Nc5ccc(Cl)cc5)n4)cc3)=NN2c2cc(Cl)cc(Cl)c2)cc1 (configuration not stated)
inactive: RPMI-8226 leukemia 101% | OVCAR-8 ovarian 97.4% | OVCAR-5 ovarian 94.2% | OVCAR-4 ovarian 102% | IGROV1 ovarian 87.8% | OVCAR-3 ovarian 102% | HS 578T breast 68.3% | NCI/ADR-RES ovarian 105% | T-47D breast 94.5% | BT-549 breast 95.9% | MDA-MB-435 melanoma 98.8% | SW-620 colon 101% | MCF7 breast 88.2% | HCT-116 colon 103% | HCC-2998 colon 111% | KM12 colon 103%

COc1cc(/C=C/C(=O)c2ccc(Nc3nc(NCCO)nc(N4CCOCC4)n3)cc2)cc(OC)c1OC
inactive: OVCAR-8 ovarian 11.6% | OVCAR-5 ovarian 34% | OVCAR-4 ovarian 23.9% | IGROV1 ovarian 20.6% | NCI/ADR-RES ovarian 53.7% | T-47D breast 32.1% | BT-549 breast 33.5% | MDA-MB-435 melanoma 10.1% | HCC-2998 colon 20%
active: RPMI-8226 leukemia -21% | OVCAR-3 ovarian 2.88% | HS 578T breast 9.53% | SW-620 colon 7.8% | MCF7 breast 3.22% | HCT-116 colon 9.47% | KM12 colon 7.4%

O=C(/C=C/c1ccc(C(F)(F)F)cc1)c1ccc(Nc2nc(NCCO)nc(Nc3ccc(Cl)cc3)n2)cc1
active: RPMI-8226 leukemia 6.67% | SW-620 colon 0.404% | MCF7 breast -43.1% | HCT-116 colon -85.6% | HCC-2998 colon -30.2% | KM12 colon -51.2%
inactive: OVCAR-8 ovarian 52.6% | OVCAR-5 ovarian 97.3% | OVCAR-4 ovarian 42.2% | IGROV1 ovarian 83.5% | OVCAR-3 ovarian 27.1% | HS 578T breast 72.4% | NCI/ADR-RES ovarian 78.7% | T-47D breast 24.2% | BT-549 breast 57.9% | MDA-MB-435 melanoma 47.7%

CCCCC1CCc2cccc3c(SCC(=O)N(C)c4ccc(Cl)cc4)cc[n+]1c23 (configuration not stated)
inactive: RPMI-8226 leukemia 110% | OVCAR-8 ovarian 113% | OVCAR-5 ovarian 116% | OVCAR-4 ovarian 107% | IGROV1 ovarian 121% | OVCAR-3 ovarian 108% | HS 578T breast 116% | NCI/ADR-RES ovarian 110% | T-47D breast 104% | BT-549 breast 115% | SW-620 colon 106% | MCF7 breast 99.1% | HCC-2998 colon 114% | KM12 colon 108%

O=C1Nc2ccccc2/C1=C/c1ccc[nH]1
inactive: RPMI-8226 leukemia 97.6% | OVCAR-8 ovarian 92.8% | OVCAR-5 ovarian 78.7% | OVCAR-4 ovarian 29.8% | IGROV1 ovarian 49.7% | OVCAR-3 ovarian 81.7% | HS 578T breast 86.6% | NCI/ADR-RES ovarian 99.9% | BT-549 breast 57.8% | MDA-MB-435 melanoma 101% | SW-620 colon 89.3% | MCF7 breast 12.8% | HCT-116 colon 96% | HCC-2998 colon 54.7% | KM12 colon 10.4%
active: T-47D breast -24.3%

COc1ccc(/C=c2\sc3n(c2=O)NC2C(N=3)N(C)C(=O)N2C)cc1 (configuration not stated)
inactive: RPMI-8226 leukemia 96.1% | OVCAR-8 ovarian 101% | OVCAR-5 ovarian 95.1% | OVCAR-4 ovarian 100% | IGROV1 ovarian 99.8% | OVCAR-3 ovarian 102% | HS 578T breast 95.9% | NCI/ADR-RES ovarian 100% | T-47D breast 102% | BT-549 breast 111% | MDA-MB-435 melanoma 89.6% | SW-620 colon 105% | MCF7 breast 94.5% | HCC-2998 colon 108% | KM12 colon 95.2%

O=C1Nc2ccccc2/C1=C/c1cccs1
inactive: RPMI-8226 leukemia 93.7% | OVCAR-8 ovarian 91.6% | OVCAR-5 ovarian 95.5% | OVCAR-4 ovarian 37% | IGROV1 ovarian 72% | OVCAR-3 ovarian 90.5% | HS 578T breast 94.8% | NCI/ADR-RES ovarian 91.8% | BT-549 breast 88.5% | SW-620 colon 98.3% | MCF7 breast 60.8% | HCT-116 colon 99.9% | HCC-2998 colon 91.4% | KM12 colon 77.1%
active: T-47D breast -4.77%

O=C(CSc1nc2ccccc2c(=O)n1-c1ccccc1)Nc1ccc(C(=O)/C=C/c2ccc(Cl)cc2)cc1
inactive: RPMI-8226 leukemia 91.5% | OVCAR-8 ovarian 103% | OVCAR-5 ovarian 98.4% | OVCAR-4 ovarian 105% | IGROV1 ovarian 97.3% | OVCAR-3 ovarian 104% | HS 578T breast 106% | NCI/ADR-RES ovarian 106% | T-47D breast 107% | BT-549 breast 111% | SW-620 colon 99.1% | MCF7 breast 85.1% | HCT-116 colon 102% | HCC-2998 colon 109% | KM12 colon 100%

O=c1cc(-c2ccccc2)oc2cc(OCc3cn(Cc4ccc(F)cc4)nn3)cc(OCc3cn(Cc4ccc(F)cc4)nn3)c12
inactive: RPMI-8226 leukemia 45.6% | OVCAR-8 ovarian 12.7% | OVCAR-5 ovarian 55.1% | IGROV1 ovarian 43.5% | OVCAR-3 ovarian 21.2% | HS 578T breast 20.9% | NCI/ADR-RES ovarian 70.4% | T-47D breast 40.6% | BT-549 breast 18.8% | MDA-MB-435 melanoma 40.9% | SW-620 colon 60.3% | MCF7 breast 53.3% | HCT-116 colon 18.2% | HCC-2998 colon 74.1% | KM12 colon 43.3%
active: OVCAR-4 ovarian -9.56%

Nc1nc(-c2ccccc2Br)nn1-c1nc2ccccc2s1
inactive: RPMI-8226 leukemia 102% | OVCAR-8 ovarian 97.6% | OVCAR-5 ovarian 98% | OVCAR-4 ovarian 101% | IGROV1 ovarian 101% | OVCAR-3 ovarian 108% | HS 578T breast 104% | NCI/ADR-RES ovarian 105% | T-47D breast 105% | BT-549 breast 100% | MDA-MB-435 melanoma 95% | SW-620 colon 104% | MCF7 breast 78.4% | HCC-2998 colon 110% | KM12 colon 101%

Nc1nc2c(ncn2[C@@H]2O[C@H](CS)[C@@H](O)[C@H]2O)c(=O)[nH]1
inactive: RPMI-8226 leukemia 94.9% | OVCAR-8 ovarian 99.2% | OVCAR-5 ovarian 93.3% | OVCAR-4 ovarian 99.1% | IGROV1 ovarian 103% | OVCAR-3 ovarian 104% | HS 578T breast 99.6% | NCI/ADR-RES ovarian 104% | T-47D breast 107% | BT-549 breast 100% | MDA-MB-435 melanoma 99.8% | SW-620 colon 96% | MCF7 breast 101% | HCT-116 colon 102% | HCC-2998 colon 104% | KM12 colon 101%

O=C1CCC(N2C(=O)c3cccc(NCCCCCCOc4ccc(Nc5nccc(Nc6ccccc6)n5)cc4)c3C2=O)C(=O)N1 (configuration not stated)
inactive: RPMI-8226 leukemia 38.5% | OVCAR-8 ovarian 77.8% | OVCAR-5 ovarian 109% | OVCAR-4 ovarian 64.6% | IGROV1 ovarian 72.5% | OVCAR-3 ovarian 78.8% | HS 578T breast 98.2% | NCI/ADR-RES ovarian 79.2% | BT-549 breast 65.1% | MDA-MB-435 melanoma 75.9% | SW-620 colon 91% | MCF7 breast 66.8% | HCT-116 colon 77.6% | HCC-2998 colon 98.4% | KM12 colon 88.5%

COc1cc(-c2c3c(c(Br)n2Cc2ccccc2)-c2nc(N)sc2CC3)cc(OC)c1OC
inactive: RPMI-8226 leukemia 71.9% | OVCAR-8 ovarian 89.2% | OVCAR-5 ovarian 107% | SK-OV-3 ovarian 107% | IGROV1 ovarian 110% | OVCAR-3 ovarian 95.6% | HS 578T breast 80% | NCI/ADR-RES ovarian 87.4% | T-47D breast 63.8% | BT-549 breast 94.1% | MDA-MB-435 melanoma 35.8% | SW-620 colon 74.9% | MCF7 breast 61.4% | HCT-116 colon 69.2% | HCC-2998 colon 96.3% | KM12 colon 88.6%

O=C(Nc1ccccc1O)c1ccc(Oc2cccc(C(=O)Nc3ccccc3O)c2)cc1
inactive: OVCAR-8 ovarian 16.7% | OVCAR-5 ovarian 50.7% | SK-OV-3 ovarian 26.6% | IGROV1 ovarian 18.6% | OVCAR-3 ovarian 27.3% | HS 578T breast 40.6% | T-47D breast 26.1% | MDA-MB-435 melanoma 28.3% | SW-620 colon 18.4% | MCF7 breast 11.3% | HCC-2998 colon 21% | KM12 colon 15.8%
active: RPMI-8226 leukemia 8.97% | NCI/ADR-RES ovarian 5.02% | BT-549 breast 3.78% | HCT-116 colon 9.66%

COc1ccccc1N1CCN(C(CNS(=O)(=O)c2ccc(Cl)cc2)c2cccnc2)CC1 (configuration not stated)
inactive: RPMI-8226 leukemia 27.5% | OVCAR-8 ovarian 100% | OVCAR-5 ovarian 113% | SK-OV-3 ovarian 108% | OVCAR-3 ovarian 75.4% | HS 578T breast 88.3% | NCI/ADR-RES ovarian 93.9% | T-47D breast 102% | BT-549 breast 84.9% | MDA-MB-435 melanoma 86.6% | SW-620 colon 101% | MCF7 breast 78.3% | HCT-116 colon 82.6% | HCC-2998 colon 88% | KM12 colon 61.4%

COc1ccc(CCN2CCC(CN(C)Cc3cnn(-c4ccccc4)c3)CC2)cc1
inactive: RPMI-8226 leukemia 15.6% | OVCAR-8 ovarian 15.3% | OVCAR-5 ovarian 57.4% | SK-OV-3 ovarian 39.2% | IGROV1 ovarian 28.9% | OVCAR-3 ovarian 37.4% | HS 578T breast 67.1% | NCI/ADR-RES ovarian 12% | T-47D breast 36.4% | BT-549 breast 32.5% | MDA-MB-435 melanoma 38.1% | SW-620 colon 26% | MCF7 breast 12.4% | HCC-2998 colon 21.5% | KM12 colon 22.5%
